Data reported in PubChem BioAssay (NCI).
This is part of a sample that, as a whole, favours compounds with a hit. Of some 83,000 tested, about 20% had one in any assay.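 96-well plates, one dose, 48 hours. Percent growth reported; active if below 10.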 Unmarked numbers belong to inactive results. Calls of active or inactive are those of the source.

How the values were obtained:
Test in all cases: NCI-60 one-dose screen, 48 h (100 = growth as untreated, 0 = no growth, -100 = all killed)
Conditions in all cases: 10 µM unless noted
DU-145 prostate = tested on: DU-145 prostate
K-562 leukemia = tested on: K-562 leukemia
MALME-3M melanoma = tested on: MALME-3M melanoma
MDA-MB-231 breast = tested on: MDA-MB-231 breast
RXF 393 renal = tested on: RXF 393 renal
SF-268 CNS = tested on: SF-268 CNS
SF-295 CNS = tested on: SF-295 CNS
SF-539 CNS = tested on: SF-539 CNS
UACC-257 melanoma = tested on: UACC-257 melanoma
M14 melanoma = tested on: M14 melanoma
HCT-15 colon = tested on: HCT-15 colon
HT29 colon = tested on: HT29 colon
SNB-75 CNS = tested on: SNB-75 CNS
SNB-19 CNS = tested on: SNB-19 CNS
U251 CNS = tested on: U251 CNS
PC-3 prostate = tested on: PC-3 prostate
SK-MEL-5 melanoma = tested on: SK-MEL-5 melanoma
UACC-62 melanoma = tested on: UACC-62 melanoma
LOX IMVI melanoma = tested on: LOX IMVI melanoma
SK-MEL-28 melanoma = tested on: SK-MEL-28 melanoma

Row | SMILES | growth (DU-145 prostate) | growth (K-562 leukemia) | growth (MALME-3M melanoma) | growth (MDA-MB-231 breast) | growth (RXF 393 renal) | growth (SF-268 CNS) | growth (SF-295 CNS) | growth (SF-539 CNS) | growth (UACC-257 melanoma) | growth (M14 melanoma) | growth (HCT-15 colon) | growth (HT29 colon) | growth (SNB-75 CNS) | growth (SNB-19 CNS) | growth (U251 CNS) | growth (PC-3 prostate) | growth (SK-MEL-5 melanoma) | growth (UACC-62 melanoma) | growth (LOX IMVI melanoma) | growth (SK-MEL-28 melanoma)
1 | Oc1c(I)cc(I)cc1CNCCCN(Cc1ccccn1)Cc1ccccn1 | -45.8% (active) | 5.96% (active) | -73.2% (active) | -66.2% (active) | -86.6% (active) | -27.3% (active) | -83.6% (active) | -88.3% (active) | -41.5% (active) | -72% (active) | -37.7% (active) | -12.9% (active) | -89% (active) | 2.67% (active) | -12.9% (active) | -55.5% (active) | -96.9% (active) | -55.5% (active) | -91.7% (active) | -33.8% (active)
2 | COc1cc(-c2nc3sccn3c2-c2ccnc(NCCCNS(=O)(=O)c3ccc(F)cc3)n2)ccc1F | 76.1% | 38.2% | 75.1% | 86.1% | 71.6% | 74.2% | 57.1% | 95.6% | 77.8% | 53.6% | 44.8% | 61% | 59.9% | 96.3% | 91.4% | 46.8% | 40.7% | 29.7% | 48.3% | 73.9%
3 | CCc1cccc2c1S/C(=C/c1ccc(Cl)cc1)C2=O | 107% | 80.1% | 87.5% | 87.6% | 105% | 93% | 96.7% | 89.1% | 105% | 99.1% | 92.5% | 105% | 73.3% | 95.1% | 99.2% | 88.6% | 99.4% | 88.6% | 93.8% | 110%
4 | CCOC(=O)c1sc2ncc(-c3ccc(OC)cc3)n2c1C | 105% | 91.2% | 101% | 92.4% | 111% | 98.1% | 96.4% | 91.8% | 105% | 95.3% | 90.2% | 102% | 92% | 92.4% | 105% | 92.1% | 94.3% | 78.6% | 93.4% | 106%
5 | CCS(=O)(=O)c1ncnc2nc[nH]c12 | 112% | 101% | 106% | 111% | 113% | 104% | 99.8% | 95.1% | 93.1% | 88.1% | 101% | 93.2% | 90.9% | 97.9% | 95.6% | 76.4% | 98.7% | 94.1% | 101% | 107%
6 | CC([C@H]1CCC2C3CCC4C(=O)C(NC=O)=CC[C@]4(C)C3CC[C@@]21C)N(C)C (stereo not given in full) | 59.5% | 15% | -2.06% (active) | 11.2% | -53.3% (active) | -3.89% (active) | 36.6% | -45.6% (active) | -20.9% (active) | -33% (active) | -37.1% (active) | -20.2% (active) | 34.1% | 76% | 25.6% | 27.4% | -56% (active) | -39.7% (active) | -37.2% (active) | -70.1% (active)
7 | O=C1c2ccccc2NC(n2sc3ccccc3c2=O)N1c1ccccc1 (stereo not given) | 107% | 95.5% | 106% | 90.6% | 110% | 91.7% | 99.6% | 94.7% | 120% | 102% | 91.5% | 90.6% | 94% | 101% | 104% | 92.9% | 105% | 93.3% | 87.9% | 116%
8 | Cc1oc2nc[nH]c(=O)c2c1C(=O)/C=C/c1ccc(Br)cc1 | 5.67% (active) | 10.8% | 24.5% | 16.1% | 4.34% (active) | 5.39% (active) | 14.2% | -9.63% (active) | 32.7% | 15.4% | -27.4% (active) | 15.3% | -2.44% (active) | 23.5% | 12% | 25.5% | 8.55% (active) | 13.2% | -90.6% (active) | 23.9%
9 | CCCCOc1nc2ccc(OC)cc2cc1-c1cc(-c2ccc(Cl)cc2)nc(-c2ccc(Cl)cc2)c1 | 114% | 106% | 100% | 93.5% | 101% | 99.8% | 98.1% | 98.3% | 99.6% | 111% | 104% | 104% | 91.2% | 93.6% | 102% | 96.9% | 102% | 93.5% | 101% | 104%
10 | CCOc1ccc2nc(SCc3nc4n(n3)S(=O)(=O)c3ccccc3N4C)sc2c1 | 25.3% | 34.8% | 10.1% | 10.5% | 7.23% (active) | 25.9% | 6.74% (active) | 8.46% (active) | 24.4% | 5.88% (active) | 26.9% | 62.3% | -15% (active) | 30.6% | 16.3% | 19.5% | -23.9% (active) | 25.9% | 19.8% | 45.7%
11 | CN1CCN(Cc2ccc(NC(=O)c3cncc(C#Cc4cnccc4C#N)c3)cc2C(F)(F)F)CC1 | 65.3% | 8.21% (active) | 17.2% | 68.6% | 76.6% | 89.9% | 96.3% | 42% | 41.1% | 25.4% | 55% | 27.5% | 122% | 102% | 77.3% | 91.7% | 54% | 41.5% | 12.4% | 30.1%
12 | O=C(CS(=O)c1oc(-c2cccs2)nc1S(=O)(=O)c1ccc(Br)cc1)c1ccccc1 (stereo not given) | 104% | 95.3% | 119% | 105% | 105% | 99.2% | 101% | 87% | 98.8% | 99.5% | 101% | 102% | 79.9% | 86.9% | 88.2% | 85.5% | 97.7% | 88.4% | 104% | 105%
13 | O=C(N/N=C/c1c(Cl)cccc1Cl)c1ccc(C(F)(F)F)nc1Nc1cccc(C(F)(F)F)c1 | 11.4% | -7.07% (active) | 5.8% (active) | 11.3% | 40.8% | -2.71% (active) | 13.7% | 1.63% (active) | 7.6% (active) | 23.6% | -13.5% (active) | 15.6% | 48.8% | 19.6% | 2.92% (active) | 7.85% (active) | 7.65% (active) | -3.04% (active) | 3.01% (active) | 36.6%
14 | Oc1ccc(Cl)cc1Cc1cc(Cl)cc(Cl)c1O | 33.2% | 5.3% (active) | -19.5% (active) | 69.2% | 74% | 42.3% | -15.1% (active) | 19.8% | 74.1% | 65.9% | 41.2% | 107% | 60.5% | 34.8% | 13% | -0.0941% (active) | 5.53% (active) | -9.82% (active) | 20.2% | 31.2%
15 | Cc1cc(=O)oc2cc(OC(=O)CN3CCN(C)CC3)ccc12 | 109% | 93.7% | 112% | 101% | 101% | 97.5% | 101% | 98.4% | 109% | 97.9% | 98.9% | 104% | 74.5% | 95.6% | 105% | 95.2% | 101% | 95.5% | 97.9% | 104%
16 | O=C(CSc1nccc(Nc2ccc(S(=O)(=O)Nc3nccs3)cc2)n1)c1ccc(C(F)(F)F)cc1 | 114% | 114% | 102% | 120% | 95.5% | 110% | 96.7% | 95.7% | 99.3% | 100% | 103% | 106% | 91.5% | 93.2% | 86.6% | 93.2% | 95.1% | 93.2% | 99.2% | 108%
